We go through eight compounds from PubChem BioAssay (NCI).

Common to all, as to assay: NCI-60 one-dose screen, 48 h (100 = growth as untreated, 0 = no growth, -100 = all killed)
For test [1], the system named is NCI-H23 lung. To be noted: 10 µM unless noted.
Test [2] has as its system NCI-H226 lung. The following applies: 10 µM unless noted.
Test [3] concerns NCI-H322M lung. The following applies: 10 µM unless noted.
Test [4] deals with HOP-62 NSCLC. The following applies: 10 µM unless noted.
For test [5], the system named is NCI-H460 lung. The following applies: 10 µM unless noted.
The test system of test [6] is HOP-92 NSCLC. The following applies: 10 µM unless noted.
Test [7] has as its system NCI-H522 lung. The following applies: 10 µM.
For test [8], the system named is 786-0 renal. The following applies: 10 µM unless noted.
The test system of test [9] is COLO 205 colon. The following applies: 10 µM unless noted.
For test [10], the system named is DU-145 prostate. To be noted: 10 µM unless noted.
Test [11] has as its system K-562 leukemia. To be noted: 10 µM unless noted.
In test [12] the test system is MALME-3M melanoma. The following applies: 10 µM unless noted.
Test [13] relates to MDA-MB-231 breast. The following applies: 10 µM unless noted.
For test [14], the system named is RXF 393 renal. The following applies: 10 µM unless noted.
Test [15] deals with SF-268 CNS. The following applies: 10 µM unless noted.
For test [16], the system named is SF-295 CNS. To be noted: 10 µM unless noted.
In test [17] the test system is SF-539 CNS. To be noted: 10 µM unless noted.
The subject of test [18] is UACC-257 melanoma. To be noted: 10 µM unless noted.
Test [19] concerns M14 melanoma. To be noted: 10 µM unless noted.

The panel holds about 83,000 compounds, 20% with a hit somewhere; the sample as a whole holds those more often.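 Each cell line was grown in a 96-well plate and treated with one concentration of compound for 48 hours. Values below 10 were considered active.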 Values without a mark were called inactive. Calls of active or inactive are those of the source.

Turning to `CC1c2ccccc2-c2ccccc2N1C` (stereo not given), the growth is 105% in [1]; 105% in [2]; 101% in [3]; 100% in test [4]; 105% in test [5]; 86.1% in test [6]. For the same compound, the growth in test [7] was 87.5%; in test [8], 104%; in test [9], 107%; in [10] it was 110%; in test [11], 88.3%; in test [12], 99.4%. Also, the growth in [13] was 97.4%; in test [14], 116%; in test [15] it was 105%; in test [16] it was 109%; in [17], 50.2%; in test [18] it was 114%. In addition, the growth in test [19] is 106%.

For `O=C(c1ccccc1)c1ccc(Oc2ccc([N+](=O)[O-])cc2[N+](=O)[O-])cc1`, the growth is 86.2% in test [1]; 48.4% in test [2]; 109% in test [3]; 99.1% in test [4]; 103% in test [5]; 52.9% in [6]. In addition, the growth in [7] was -26.6% (active); in test [8], 71.9%; in test [9], 84%; in [10], 95.9%; in test [11], 11.9%; in test [12], 70.2%. Further, the growth was 89.5% in [13]; 81.1% in test [14]; 87.8% in [15]; 91.2% in [16]; 55.3% in test [17]; 71% in test [18]. Besides, in test [19], the growth is 53.8%.

Regarding `COc1cc(/C(Cl)=C/C=C/C(=O)c2c(C)[n+]([O-])c3ccc(Cl)cc3[n+]2[O-])cc(OC)c1OC`, the growth in [1] is 63.7%; in [2], 54.3%; in test [3], 96.3%; in [4], 7.24% (active); in test [5] it was 56.6%; in [6] it was 68.8%. Besides, the growth in test [7] was -33.4% (active); in test [8] it was 35.1%; in [9] it was -14.8% (active); in test [10], 67.8%; in [11], 13.3%; in test [12], 65.7%. Also, the growth in test [13] was 30.1%; in test [14], 47.9%; in test [15] it was -20.1% (active); in test [16] it was 36.4%; in [17] it was 24.3%; in [19], 43.4%.

As to `Cc1c2oc3c(C)ccc(C(=O)OC(C)C4NC(=O)C(C(C)C)N(C)C(=O)CN(C)C(=O)C5CCCN5C(=O)C(C(C)C)NC4=O)c3nc-2c(C(=O)OC(C)C2NC(=O)C(C(C)C)N(C)C(=O)CN(C)C(=O)C3CCCN3C(=O)C(C(C)C)NC2=O)c(N)c1=O` (stereo not given), the growth is -7.25% (active) in [1]; -40.7% (active) in test [2]; 1.84% (active) in [3]; -20.4% (active) in [4]; 5.45% (active) in [5]; -15.7% (active) in test [6]. In addition, the growth in test [7] was -60.1% (active); in test [8], -11.9% (active); in test [9], -63.8% (active); in test [10], 11.4%; in test [11], 5.53% (active); in test [12] it was -37.6% (active). The growth in [13] was 3.61% (active); in [14], -78.5% (active); in test [15], -5.9% (active); in [16], -9.17% (active); in [17], -11.4% (active); in [19], -55.7% (active).

Turning to `NC(=O)NS(=O)(=O)c1ccc(N2N=C(C(F)(F)F)CC2c2cc(C(F)(F)F)cc(C(F)(F)F)c2)cc1` (stereo not given), the growth is 91.3% in [1]; 101% in [2]; 88.4% in [3]; 103% in test [4]; 81.3% in test [5]; 49.8% in [6]. The growth in test [7] is 38.4%; in test [8], 95.2%; in test [9] it was 99.8%; in test [10], 85.1%; in [11], 57.7%; in [12], 87.4%. Further, the growth in [13] is 91.6%; in test [14], 11.8%; in [15], 67.8%; in test [16], 68.6%; in test [17], 89.5%; in test [18], 31.5%. Further, the growth in [19] was 79.7%.

As for `O[N+]1=CC=CCC1=S.On1ccccc1=S.[Zn]`, the growth in [1] was -53.1% (active); in test [2] it was -85.9% (active); in [3] it was -87.3% (active); in [4], -86.8% (active); in test [5] it was -70.5% (active); in test [6], -64.5% (active). Besides, the growth in [7] was -92.4% (active); in test [8], -74.2% (active); in [9], -74.9% (active); in test [10], -90.1% (active); in test [11] it was -17.7% (active); in test [12] it was -54.9% (active). Moreover, the growth was -81.4% (active) in test [13]; -84.9% (active) in test [14]; -46.6% (active) in test [15]; -81.5% (active) in [16]; -64.8% (active) in [17]; -88.8% (active) in [18]. The growth in test [19] was -74.2% (active).

As to `CCSc1nc(-c2ccco2)n2nc(-c3ccco3)cc2n1`, the growth in [1] was 93.5%; in test [2] it was 90.7%; in test [3] it was 117%; in test [4], 100%; in [5], 92.1%; in test [6], 89.6%. The growth in test [7] was 101%; in test [8], 111%; in test [9], 114%; in [10] it was 118%; in test [11] it was 116%; in test [12] it was 116%. In addition, the growth was 88.1% in test [13]; 101% in [14]; 113% in test [15]; 101% in [16]; 100% in [17]; 102% in test [18]. The growth in test [19] is 121%.

`Cc1cc(C)c(C(=O)c2cccs2)c(C)c1`: the growth in test [1] is 100%; in test [2], 99.8%; in test [3], 106%; in [4], 95.2%; in test [5], 109%; in test [6] it was 74.4%. Besides, the growth is 93.3% in test [7]; 100% in [8]; 103% in test [9]; 111% in [10]; 98.4% in test [11]; 110% in test [12]. In addition, the growth was 107% in [13]; 110% in test [14]; 104% in [15]; 122% in test [16]; 106% in [17]; 99.3% in test [18]. Also, the growth in test [19] was 103%.
